High-throughput results: PubChem, National Center for Advancing Translational Sciences (NCATS)
mIDH1 inhibitor: blocks human mutant IDH1 R132H enzyme. O75874. 390,000 tested, 0.093% active. Potency, µM (highest dose often 76.6 µM), inactives show top-dose activity change, negative = inhibition, usual class: inhibitors. IDH1-R132H enzyme, NADPH consumption, diaphorase/resazurin fluorescence. AID 602179; further: potency means the concentration at half of the fitted maximal effect; on the % scale 0 is the no-effect control and ±100 the full control effect; nearly all actives have a fitted effect of over 65% in size
Target sequence (O75874 whole entry R132H, stated change not applied): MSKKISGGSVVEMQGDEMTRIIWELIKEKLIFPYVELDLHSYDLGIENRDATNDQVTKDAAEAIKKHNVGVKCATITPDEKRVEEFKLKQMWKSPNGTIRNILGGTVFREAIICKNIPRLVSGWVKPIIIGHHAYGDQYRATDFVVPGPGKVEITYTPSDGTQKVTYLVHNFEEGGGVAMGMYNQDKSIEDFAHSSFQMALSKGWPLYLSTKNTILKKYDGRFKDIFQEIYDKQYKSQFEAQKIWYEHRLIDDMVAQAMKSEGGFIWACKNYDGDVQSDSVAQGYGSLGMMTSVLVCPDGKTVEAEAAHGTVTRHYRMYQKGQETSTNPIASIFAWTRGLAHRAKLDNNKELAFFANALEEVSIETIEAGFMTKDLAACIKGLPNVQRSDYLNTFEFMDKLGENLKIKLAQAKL
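IDH1-R132H (0.5 ug/mL dispensed) in pH 7.5 Tris buffer was preincubated 30 min with compound, then given a substrate mix of 0.016 mM NADPH and 2 mM alpha-KG for 80 min at room temperature; remaining NADPH was read by diaphorase/resazurin fluorescence.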
ATXN viability: cell viability loss in ATXN counter-screen | 400,000 tested, 0.49% active | Potency, µM (titrated, usually from 56.7 µM), usual class: cytotoxic | S2 cells (HEK-293 line with an ATXN2-luciferase reporter) viability, CellTiter-Fluor protease fluorescence, 24 h; further: potency means the concentration at half of the fitted maximal effect; nearly all actives have a fitted effect of over 40% in size
LDHA inh: blocks human lactate dehydrogenase A; purified LDHA, NADH/diaphorase-resazurin fluorescence; stronger effect = lower value; activity change, % (values are at about 110 or 230 µM); AID 1347041; 480,000 tested, 0.15% active; in the data active means activity change below about -30%; inconclusive means mostly about -25% to -30%;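 further: plate controls were DMSO wells for no effect and wells without enzyme for full effect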
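Human LDH5 at 2 nM final in Tris HCl pH 7.4 with 0.06 mM NADH and 0.2 mM pyruvate, reacted 5 minutes at room temperature. Remaining NADH coupled via diaphorase/resazurin; resorufin fluorescence read at 0 and 20 minutes, normalized to enzyme-free and DMSO wells.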
HepG2 tox: HepG2 cytotoxicity, counter-screen for TGF-b inhibitors; HepG2 CAGA-GFP viability, ATP luminescence, 18 h; Potency, µM (series often up to 46.1 µM), for the others: at the highest dose activity change, negative = cytotoxicity, usual class: cytotoxic; 410,000 tested, 0.76% active; further: potency means the concentration at half of the fitted maximal effect
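HepG2 CAGA-GFP cells (1000/well, DMEM with 1% FBS) received compound, then TGF-beta at 500 pg/mL final, and were incubated 18 hours at 37 degrees C. Viability was read by CellTiter-Glo luminescence. Media-only wells were set as complete cell-killing and DMSO as no toxicity.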
ATXN2 expr inh: inhibitors of ATXN2 expression; HEK-293 ATXN2-luciferase reporter, luminescence, 24 h; Potency, µM (series often up to 57 µM), without a hit: at the highest dose activity change, negative = inhibition, usual class: inhibitors; 360,000 tested, 0.72% active; AID 1745845; further: potency means the concentration at half of the fitted maximal effect; on the % scale 0 is the no-effect control and ±100 the full control effect; nearly all actives have a fitted effect of over 55% in size
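qHTS (up to 57 uM final) was run with 24 h compound exposure of reporter cells at 37 °C. Each well was multiplexed: SteadyGlo luminescence measured ATXN2-luciferase expression after a fluorogenic Gly-Phe-AFC viability readout (25 uM final).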
TGFb inhibitor: blocks TGF-b signaling; HepG2 CAGA-GFP TGF-b/SMAD3 reporter, GFP fluorescence, 18 h; TGF-beta stimulated, 500 pg/mL final; Potency, µM (series often up to 46.1 µM), without a hit: at the highest dose activity, negative = inhibition, most hits filed as inhibitors; 410,000 tested, 1.2% active; AID 588855; further: potency means the concentration at half of the fitted maximal effect; on the % scale 0 is the no-effect control and ±100 the full control effect; nearly all actives have a fitted effect of over 65% in size
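Smad-responsive CAGA-GFP expression was quantified in HEPG2 cells exposed to compounds and 500 pg/mL final TGF-beta for 18 h at 37 degrees C; unstimulated wells defined full inhibition.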
Numbers without * were called inactive; i = inactive; ? = inconclusive; / = not tested or not shown; [ ] = another dose, or the depositor's remark. Rows were chosen to be rich in hits. Some 2.2% of all compounds tested hit in one or more screens of this group. Unless noted, the call rests on the fitted dose curve; in most records, active means well fitted curve in the direction sought with a large enough effect; inconclusive means small, poorly fitted or top-dose-only effect, or another doubt; inactive means no such curve, though single readings can be large; an effect the other way counts as inactive or inconclusive.

SMILES | mIDH1 inhibitor | ATXN viability | LDHA inh | HepG2 tox | ATXN2 expr inh | TGFb inhibitor
C/C=C1\COC(C(=O)NCc2cccc(OC)c2OC)(C(F)(F)F)C=C1C=C1CCCCC1 (configuration not stated) | 3% | i | 3 | -18% | -26% | ?
Cc1ccccc1C(=O)Nc1ccc2nc(N3CCCCC3)cc(C)c2c1 | 0% | ? | 11 | -24% | -8% | 11%
CC(Oc1cc(C(F)(F)F)cc(C(F)(F)F)c1)C(=O)NC(N)=O (configuration not stated) | 7% | i | 1 | -9% | -1% | -6%
Cc1noc2ncnc(Oc3ccccc3)c12 | 8% | i | -3 | -12% | -22% | -4%
CCCCSc1nc2c([nH]1)c(=S)n(C)c(=O)n2C | 7% | ? | -2 | -54% | ? | 5µM*
CCn1ccnc1CN(C)Cc1cn(-c2cccc(C)c2)nc1-c1cccc(F)c1 | 2% | 25µM* | 2 | -106% | / | ?
CCCCn1c(N)c(N(CC)C(=O)C2CCN(C(=O)c3ccccc3C)CC2)c(=O)[nH]c1=O | 9% | i | -3 | 15% | 8% | 9%
Cc1ccc(CNCc2cccnc2)s1 | 12% | i | 2 | 1% | / | -1%
COC(=O)[C@@H]1C[C@@]2(O)[C@H](O)[C@H](O)[C@H](O)C[C@H]2N1Cc1ccc(C(F)(F)F)cc1 | -3% | i | 1 | -17% | -1% | -1%
Cc1c(Cl)cccc1NS(=O)(=O)c1ccc(-c2cnc(C3CC3)o2)cc1 | -2% | ? | -1 | -109% | 0% | 2.8µM*
CN1C(=O)Nc2cccc3cccc1c23 | 3% | i | 2 | -32% | 5% | -13%
OC(Cc1nc2ccccc2[nH]1)c1ccccc1Cl (configuration not stated) | 3% | i | -6 | -15% | 73% | -1%
O=C1C(Cl)=C(NS(=O)(=O)c2ccc([N+](=O)[O-])cc2)C(=O)c2ccccc21 | 4% | 40µM* | 25 | -191% | 18µM* | ?
O=C(NCC1CCCCC1)c1cccc(-c2ccc(O)cc2)c1 | -1% | i | 4 | -78% | -28% | 13µM*
Cc1nc2ccccc2nc1CN1CCOc2ccc(CN3CCc4sccc4C3)cc2C1 | / | i | / | / | / | /
COCCN=C1N[C@@H](c2ccccc2)C(C(=O)OC)=C(C)N1Cc1ccccc1 | -1% | i | 1 | -16% | 0% | 1%
Cc1ccc(NC(=O)/C=C/c2ccc([N+](=O)[O-])s2)cc1 | -5% | i | -8 | -13% | -18% | -30%
Cc1oc2ccc(O)c(CN(C)Cc3ccccc3)c2c1C(=O)Nc1cccc(C(F)(F)F)c1 | 12% | / | 6 | 10µM* | / | ?
COC(=O)c1ccc(OC(=O)CS(=O)c2ccccc2[N+](=O)[O-])cc1 (configuration not stated) | -5% | i | 1 | -4% | 7% | 4%
C(=N\Nc1nc(-c2cccnc2)nc2ccccc12)/c1ccccc1 | 17% | / | -13 | -15% | -28% | -26%
O=C(Nc1nnc(-c2ccc3c(c2)CCCC3)o1)c1ccc(Cl)cc1Cl | -8% | 40µM* | 6 | -4% | ? | ?
CCCOc1ccc(-c2nc(C#N)c(NCCN(C)C)o2)cc1 | / | / | -32* | / | / | /
CC(C)C[C@H](NC(=O)c1[nH]cnc1C(=O)N[C@@H](Cc1ccccc1)C(=O)OC(C)(C)C)C(=O)OCc1ccccc1 | 14% | ? | 0 | -6% | -31% | ?
O=S(=O)(Nc1cccc2cccnc12)c1cccs1 | / | / | 9 | -18% | / | 2.2µM*
Cc1ccc(Cl)cc1NC(=O)COC(=O)CC(C)(C)CC1=NS(=O)(=O)c2ccccc2N1 | 0% | ? | 1 | -36% | -23% | ?
SMILES | mIDH1 inhibitor | ATXN viability | LDHA inh | HepG2 tox | ATXN2 expr inh | TGFb inhibitor
O=C(c1ccncc1)N1CCCC(N2CCN(c3ccc(F)cc3)CC2)C1 (configuration not stated) | 4% | ? | -4 | -17% | -2% | -1%
CCN(CC)CCNC(=O)c1ccc2c(c1NCCO)C(=O)c1ccccc1C2=O | 2% | 7.9µM* | 9 | 1µM* | / | 1.3µM*
CC(=O)NC(Cc1ccccc1)C(=O)OCC(=O)c1ccc(Cl)cc1 (configuration not stated) | -5% | i | -10 | 3% | 1% | 17%
C#CCOCCOCCOCCNc1nc(N2CCN(C(=O)CCCCCCCCCCNC(=O)[C@@H](CCSC)n3cc(CCO)nn3)CC2)nc(N2CCN(C(=O)CCCCCCCCCCNC(=O)[C@H](CCCN=C(N)N)n3cc(C[C@@H](C)CC)nn3)CC2)n1 | 0%[38.3 µM] | 16µM* | 1 | -80% | ? | ?
COC(=O)c1ccc2c(c1)C(C)(C)C(/C=C/c1ccc(OC)c(OC)c1OC)=[N+]2C | ? | ? | -8 | -94% | 25µM* | 10µM*
O=c1c2sccc2ncn1Cc1coc(-c2cccc(Cl)c2)n1 | / | / | -5 | / | / | /
CCOC(=O)c1ccccc1NC(=O)CN1CCC(n2nnc3cc(F)ccc32)CC1 | -5% | i | -4 | 5% | -2% | 1%
COc1cccc(-n2cnc3c2NC(=O)CC3c2ccccc2)c1 (configuration not stated) | / | / | 64 | / | / | /
O=C(NCCCNc1nc(Nc2cccc(NC(=O)N3CCCC3)c2)ncc1I)c1cccs1 | / | / | / | / | 14µM* | /
CCCc1nc2c3ccccc3ccn2c1Cc1cccc(Cl)c1 | / | 35µM* | -1 | -38% | 2% | -73%
CCOc1ccccc1C1C(C#N)=C(SCC(=O)Nc2ccc(C)cc2)NC2=C1C(=O)CCC2 (configuration not stated) | / | / | 12 | / | / | /
CCOC(=O)c1c(-c2ccc(OC)cc2)csc1NC(=O)CCN1CCOCC1 | -4% | i | -14 | -11% | -23% | -3%
O=C(CCN1CCCCC1)Nc1ccc(Br)cc1 | -4% | i | -8 | -21% | -12% | -2%
O=C(CCl)NC(Cc1ccccc1)C(=O)OCC(=O)c1ccc(-c2ccccc2)cc1 (configuration not stated) | 1% | 15µM* | -11 | -61% | -22% | ?
CCCCC(=O)Nc1ccc(C(=O)NNC(=O)c2ccc(C)c(Br)c2)cc1 | 22% | i | -47* | 4% | -14% | 0%
C/C(=N/NS(=O)(=O)c1ccc(C)c(C)c1)c1c[nH]c2ccccc12 | 5% | i | -4 | -27% | 1% | -22%
